Measured values as given in PubChem BioAssay (EPA / NIEHS).
Inconclusive results are not listed. Activity calls are given as the source filed them. Rule for the calls, unless noted: active = hit-call score of the fitted dose curve at least 0.9, where 1 is the maximum; inconclusive = response in the unintended direction; inactive = score below 0.9.

Tests used:
[1] = Tanguay_ZF_120hpf_MORT_legacy: (Legacy) Oregon State University Tanguay Lab 120 Hour Post-fertilization zebrafish Assay for Mortality (AID 2283633)
Method in brief: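 5D WT zebrafish, chorion removed 4 hpf; 1 embryo/well from 6 hpf; static exposure to 120 hpf, 28C, dark, sealed. Final DMSO 0.64%. Readout: binary mortality, brightfield, 24 + 120 hpf; DMSO as negative control.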

[2] = Tanguay_ZF_120hpf_YSE_legacy: (Legacy) Oregon State University Tanguay Lab 120 Hour Post-fertilization zebrafish Assay for Yolk Sac Edema (AID 2283634)
Method in brief: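 Dechorionate (pronase, 4 hpf) → place one 6 hpf embryo per well → static compound exposure, sealed and foil-covered, 28C, to 120 hpf → record yolk sac edema as present or absent. Final DMSO 0.64%.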

[3] = Tanguay_ZF_120hpf_AXIS_legacy: (Legacy) Oregon State University Tanguay Lab 120 Hour Post-fertilization zebrafish Assay for Body Axis Malformation (AID 2283635)
Method in brief: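 Chorion is removed with pronase at 4 hpf, then single 6 hpf embryos are dosed (final DMSO 0.64%) and held statically at 28C in sealed, foil-covered plates. At 120 hpf body axis malformation is recorded as present or absent.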

[4] = Tanguay_ZF_120hpf_EYE_legacy: (Legacy) Oregon State University Tanguay Lab 120 Hour Post-fertilization zebrafish Assay for Eye Malformation (AID 2283636)
Method in brief: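 Read-out is binary presence or absence of eye malformation, scored by brightfield microscopy at 120 hpf. Single larvae were exposed from 6 hpf in embryo medium containing 0.64% DMSO, with DMSO as baseline.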

[5] = Tanguay_ZF_120hpf_SNOU_legacy: (Legacy) Oregon State University Tanguay Lab 120 Hour Post-fertilization zebrafish Assay for Snout Malformation (AID 2283637)
Method in brief: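 Snout malformation read as a yes/no call on brightfield images of 120 hpf larvae (Tropical 5D strain). Static exposure began at 6 hpf on dechorionated embryos in 0.64% DMSO, with gain of signal analysed versus DMSO controls.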

[6] = Tanguay_ZF_120hpf_JAW_legacy: (Legacy) Oregon State University Tanguay Lab 120 Hour Post-fertilization zebrafish Assay for Jaw Malformation (AID 2283638)
Method in brief: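 Steps: dechorionate 4 hpf embryos (pronase); plate 1/well at 6 hpf; add test chemical, 0.64% DMSO final; seal, cover, hold at 28C statically to 120 hpf; score jaw defect presence/absence microscopically. Dead embryos not scored.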

[7] = Tanguay_ZF_120hpf_OTIC_legacy: (Legacy) Oregon State University Tanguay Lab 120 Hour Post-fertilization zebrafish Assay for Otic Vesicle Malformation (AID 2283639)
Method in brief: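 Otic vesicle malformation is read as a yes/no morphology call at 120 hpf. Exposure is static at 28C with 0.64% (vol/vol) DMSO; embryos that die are excluded from non-mortality endpoints.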

[8] = Tanguay_ZF_120hpf_BRAI_legacy: (Legacy) Oregon State University Tanguay Lab 120 Hour Post-fertilization zebrafish Assay for Brain Malformation (AID 2283641)
Method in brief: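 Wild-type 5D larvae, static waterborne exposure to 120 hpf, 28C, 0.64% v/v DMSO. Brightfield scoring of brain defects, binary; dead embryos excluded. Positive ctrl 5uM trimethyltin chloride.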

[9] = Tanguay_ZF_120hpf_SOMI_legacy: (Legacy) Oregon State University Tanguay Lab 120 Hour Post-fertilization zebrafish Assay for Somite Malformation (AID 2283647)
Method in brief: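 Read-out: presence or absence of somite malformation in 120 hpf larvae, gain-of-signal relative to DMSO baseline. Embryos lacked chorion (pronase, 4 hpf) and were exposed statically from 6 hpf at 28C; dead larvae not scored.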

[10] = Tanguay_ZF_120hpf_PFIN_legacy: (Legacy) Oregon State University Tanguay Lab 120 Hour Post-fertilization zebrafish Assay for Pectoral Fin Malformation (AID 2283648);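 note: each larva judged yes or no for fin defect by brightfield with dead larvae skipped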
Method in brief: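 5D WT zebrafish; pronase dechorionation 4 hpf; 1 embryo/well at 6 hpf; static exposure to 120 hpf, 28C, sealed, foil-covered; final DMSO 0.64% v/v; 5 uM trimethyltin chloride positive control; fin defect scored yes/no.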

[11] = Tanguay_ZF_120hpf_CFIN_legacy: (Legacy) Oregon State University Tanguay Lab 120 Hour Post-fertilization zebrafish Assay for Caudal Fin Malformation (AID 2283649)
Method in brief: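 Binary presence or absence of caudal fin malformation at 120 hpf, read by brightfield microscopy, with DMSO as baseline. Larvae came from 5D wild-type embryos exposed statically from 6 hpf at 28C after pronase dechorionation.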

[12] = Tanguay_ZF_120hpf_PIG_legacy: (Legacy) Oregon State University Tanguay Lab 120 Hour Post-fertilization zebrafish Assay for Pigmentation Malformation (AID 2283650)
Method in brief: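 Pronase dechorionation at 4 hpf; embryos plated at 6 hpf, one per well; static exposure, sealed and foil-covered, 28C, to 120 hpf; pigmentation read by brightfield, binary; DMSO 0.64% baseline, 5uM trimethyltin chloride positive control.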

[13] = Tanguay_ZF_120hpf_CIRC_legacy: (Legacy) Oregon State University Tanguay Lab 120 Hour Post-fertilization zebrafish Assay for Circulatory Malformation (AID 2283651)
Method in brief: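 Using wild-type Tropical 5D zebrafish, we exposed dechorionated embryos from 6 to 120 hpf in embryo medium with 0.64% DMSO. Circulatory defects were scored as present or absent; 5uM trimethyltin chloride served as positive control.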

[14] = Tanguay_ZF_120hpf_SWIM_legacy: (Legacy) Oregon State University Tanguay Lab 120 Hour Post-fertilization zebrafish Assay for Swim Bladder Malformation (AID 2283654);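 note: swim bladder malformation in each larva scored yes or no under brightfield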
Method in brief: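 Embryos lacking chorions were exposed individually and statically to test chemical from 6 to 120 hpf at 28C, with 0.64% DMSO as vehicle. At 120 hpf, swim bladder malformation was recorded as present or absent by brightfield microscopy.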

[15] = Tanguay_ZF_120hpf_TRUN_legacy: (Legacy) Oregon State University Tanguay Lab 120 Hour Post-fertilization zebrafish Assay for Truncated Body (AID 2283655)
Method in brief: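 Truncated body is recorded as a binary endpoint at 120 hpf by brightfield imaging of wild-type 5D larvae. Exposure runs statically from 6 hpf at 28C with 0.64% DMSO; embryos dying earlier are not scored.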

[16] = Tanguay_ZF_120hpf_PE_legacy: (Legacy) Oregon State University Tanguay Lab 120 Hour Post-fertilization zebrafish Assay for Pericardial Edema (AID 2283640)
Method in brief: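 Embryos from wild-type 5D adults were staged, then dosed in 0.64% DMSO. They were kept sealed in the dark at 28C until 120 hpf. Pericardial edema was then recorded as present or absent.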

[17] = Tanguay_ZF_120hpf_NC_legacy: (Legacy) Oregon State University Tanguay Lab 120 Hour Post-fertilization zebrafish Assay for Notochord and Tail Malformation (AID 2283656)
Method in brief: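 Dechorionated 5D zebrafish, 1/well from 6 hpf; static exposure to 120 hpf, 28C, sealed, dark; final DMSO 0.64% v/v. NC scored binary (present/absent); dead embryos not scored. Fit vs DMSO baseline, gain direction.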

[18] = target: Cellular tumor antigen p53 (Homo sapiens) (UniProt P04637); experiment: TOX21_p53_BLA_p4_ratio: Tox21 HCT-116 p53 Agonism Beta-lactamase Assay, Ratio, Phase 4 (AID 2283601)
Method in brief: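 Signal is the blue/green (460nm/530nm) ratio of cleaved versus uncleaved CCF4-AM substrate, read after 2 h substrate loading. Cells were HCT116 carrying the p53-responsive beta-lactamase reporter, dosed 16 h at 37C, 5% CO2; CellTiter-Glo measured in parallel.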

[19] = read-out: solute carrier (SLC22A6), SLC22A6 (gene 9356); experiment: LTEA_HepaRG_SLC22A6: Life Technologies and Expression Analysis (LTEA) Assay for solute carrier (SLC22A6) using HepaRG (AID 2283653; active = hit-call score of the fitted dose curve at least 0.9, where 1 is the maximum; inactive = score below 0.9); details: mRNA level, 48 h; actives raise or lower the signal
Method in brief: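 Read-out is SLC22A6 transcript level by qRT-PCR, normalised to three housekeeping genes and fitted for gain or loss relative to 0.5% DMSO vehicle. Human HepaRG cells received chemicals at up to 100 uM for 48 h.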

Measured: outcome

Sequence of Cellular tumor antigen p53 (Homo sapiens) (P04637 whole entry, looked up): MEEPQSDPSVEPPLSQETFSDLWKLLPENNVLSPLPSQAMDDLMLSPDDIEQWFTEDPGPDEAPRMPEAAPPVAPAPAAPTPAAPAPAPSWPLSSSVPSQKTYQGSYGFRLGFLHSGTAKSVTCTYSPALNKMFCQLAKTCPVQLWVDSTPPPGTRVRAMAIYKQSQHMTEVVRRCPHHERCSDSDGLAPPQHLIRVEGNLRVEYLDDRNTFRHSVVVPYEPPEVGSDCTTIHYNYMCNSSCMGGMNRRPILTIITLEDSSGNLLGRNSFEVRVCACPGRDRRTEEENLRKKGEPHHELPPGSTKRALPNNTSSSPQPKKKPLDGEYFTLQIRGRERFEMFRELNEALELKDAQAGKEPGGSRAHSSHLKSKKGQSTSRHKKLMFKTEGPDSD

CCSC(=O)N1CCCCCC1
inactive: [1] | [2] | [3] | [4] | [5] | [6] | [7] | [8] | [9] | [10] | [11] | [12] | [13] | [14] | [15]

CCCC(=NOCC)C1=C(O)CC(CC(C)SCC)CC1=O (stereo not given)
inactive: [1] | [2] | [3] | [4] | [5] | [6] | [7] | [16] | [8] | [9] | [10] | [11] | [12] | [13] | [14] | [15] | [17]

Cc1nc(N(C)C)nc(OC(=O)N(C)C)c1C
inactive: [1] | [2] | [3] | [4] | [5] | [6] | [7] | [16] | [9] | [10] | [11] | [12] | [13] | [14] | [15]

OC(c1ccc(Cl)cc1)(c1ccc(Cl)cc1)C(Cl)(Cl)Cl
inactive: [18] | [1] | [5] | [6] | [7] | [16] | [8] | [10] | [11] | [12] | [13] | [14] | [17]

CS(=O)(=O)c1cc(C(F)(F)F)ccc1C(=O)c1cnoc1C1CC1
inactive: [1] | [2] | [3] | [4] | [5] | [6] | [7] | [16] | [9] | [10] | [11] | [12] | [13] | [14] | [15]

CCOc1nc(F)cc2nc(S(=O)(=O)Nc3c(Cl)cccc3Cl)nn12
inactive: [18] | [1] | [3] | [5] | [6] | [7] | [16] | [8] | [9] | [10] | [11] | [12] | [13] | [14] | [15] | [17]

CN=C=S
inactive: [18] | [1] | [2] | [3] | [4] | [7] | [16] | [8] | [10] | [11] | [12] | [13] | [19] | [14] | [15]

CCOc1cc(C(C)(C)C)ccc1C1COC(c2c(F)cccc2F)=N1 (stereo not given)
inactive: [1] | [2] | [3] | [4] | [5] | [6] | [16] | [8] | [9] | [10] | [11] | [14] | [15] | [17]

Clc1cccc(C(Cl)(Cl)Cl)n1
inactive: [1] | [2] | [3] | [4] | [5] | [6] | [7] | [8] | [9] | [10] | [11] | [13] | [14] | [15] | [17]
